PubChem BioAssay (NCATS)
Inconclusive results are not listed. Unless noted, calls come from the whole dose curve; as a rule, active = well fitted curve in either direction with a large enough effect (not every such curve was filed as active); inconclusive = small, poorly fitted or top-dose-only effect, or another doubt; inactive = flat fitted curve, though single readings scatter.

target: Mitogen-activated protein kinase 10 (Mus musculus) (UniProt Q61831); assay: JNK3 AlphaScreen Assay (AID 530); conditions: JNK3 lysate, c-Jun phosphorylation; series mostly up to 11.4 µM; activity change, negative = inhibition: at the top concentration;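 note: kinase came from lysate of stimulated human HepG2 cells; signal reports phosphorylation of biotinylated GST-cJun 1-79 at Ser73 with 10 µM ATP; % is set by controls: 0 for no effect and ±100 for the full control effect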
How it was run: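 Inhibitors reduce antibody binding to phosphorylated biotin-cJun, lowering AlphaScreen luminescence. Lysates from HepG2 cells pre-activated by IL-1beta plus TNF-alpha supplied JNK3; compounds were titrated.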

Activity change, negative = inhibition, inactive:
N#C[C@H](c1ccccc1)N1CCCN([C@@H](C#N)c2ccccc2)C1c1ccccc1O (stereo not given in full) 0.391%, O=C1CNCCCN2CCN(CCCNCC(=O)Nc3ccc(cc3)S(=O)(=O)c3ccc(cc3)NC(=O)CNCCCN3CCN(CCCNCC(=O)Nc4ccc(cc4)S(=O)(=O)c4ccc(cc4)N1)CC3)CC2 4.49%, Cn1c(=S)c2[nH]c(SCc3cccnc3)nc2n(C)c1=O 3.93%, Nc1ncnc2nc[nH]c12.Nc1ncnc2nc[nH]c12.[Cl][Pt]([Cl])([Cl])[Cl] -3.17%, CSC1(SC2=NCCN2)SC2(NCCN2)S1 1.46%, N=C(N)S[C@H]1c2ccccc2-c2cc([N+](=O)[O-])ccc21 -10.3%, c1nc(NCCc2cnc[nH]2)c2[nH]cnc2n1 1.22%, COc1ccc2c(c1)Cc1cc(N=[N+]([O-])c3ccc4c(c3)Cc3cc(OC)ccc3-4)ccc1-2 -10.1%, C(=N/Nc1nnc2c(n1)[nH]c1ccccc12)/c1cccnc1 0.473%, O=C(CC(=O)c1ccncc1)c1ccccc1 2.48%, O=S(=O)(O)c1cc(O)c2c(N=Cc3ccccc3O)cc(S(=O)(=O)O)cc2c1 0.621%, CC(C)(C)C(=O)[C@H]([C@@H](c1ccccc1)N1CCOCC1)N1CCOCC1 1.21%, BrC(c1cccc2ccccc12)c1cccc2ccccc12 6.59%, C/C(=N/Nc1ccc2ccccc2n1)c1ccccc1O -1.66%, O[C@@H](C1=C/C(=C\c2ccncc2)c2ccccc21)c1ccncc1 -1.57%, Nc1cccc(OCc2nc(N)nc(N)c2-c2ccc(Cl)cc2)c1 2.11%, CN(C)c1ccc(/C=N\NC(=O)c2cnc3ccccc3c2)cc1 3.46%, Cc1ccc(S(=O)(=O)Nc2cc(=O)[nH]c3c2CCC3)cc1 0.736%, Cc1ccc2c(c1)N[C@H](c1ccc(C(=O)O)cc1)c1cccn1-2 -2.97%, COc1cc(Cl)c(CC(=O)c2c[nH]c3ccccc23)cc1OC 38.1%, Cn1c(=O)c2[nH]c(SCc3ccccn3)nc2n(C)c1=S 3.61%, Nc1nc(SCc2ccccc2[N+](=O)[O-])c2[nH]cnc2n1 -5.48%, COCCn1c(=O)c(-c2ccccc2)nc2cnc(Oc3ccccc3)nc21 37.7% [at 57.1 µM], Cn1ncc2c(NCCc3ccccc3)nc(Cl)nc21 29.4%, COc1ccc(Oc2ncc3nc(C)c(=O)n(-c4ccc(OC)cc4)c3n2)cc1 -8.66% [at 57.1 µM], CN[C@@H](c1ccncc1)[C@@H](NC)c1ccncc1 -1.09%, CCCCSCc1nc2nc(Cl)c(Cl)nc2[nH]1 1.69%, CC(C)N1CCN(c2ccncc2S(=O)(=O)N2CCCCC2)CC1 6.43%, Nc1nc(SCCc2ccccc2)c2[nH]cnc2n1 -8.87%, CN(C)C[C@H]1CCC[C@@H](CN(C)C)C1=O 4.84%, O=C1C2=C(Nc3cc([N+](=O)[O-])ccc3N2)O[C@@H]1c1c[nH]c2ccc(COc3ccccc3)cc12 -0.999%, O=S(=O)(c1cnccc1N1CCN(CCO)CC1)N1CCCC1 8.61%, C[C@](O)(c1ccccc1)c1nccc2ccccc12 1.56%, O=c1oc2cc(N=Cc3ccc4c(c3)OCO4)ccc2c2ccccc12 4.01%, C=C[C@]1(C)C[C@H](OC(=O)CO)[C@]2(C)C3C(=O)CC[C@]3(CC[C@H]2C)[C@H](C)[C@H]1O (stereo not given in full) -0.27%, O=C(O)c1ccc(SSc2ccc(C(=O)O)cn2)nc1 -3.3%, O=C(CSc1nc2ccc([N+](=O)[O-])cc2s1)c1ccc2ccccc2c1 -4.97%, COc1ccc2c(Cl)cc(NC(=S)Nc3ccccc3)nc2c1 -2.94%, Nc1[nH]c(=S)[nH]c(=O)c1N=Nc1c(Br)cc(S(N)(=O)=O)cc1Br -4.41%, Cn1c(=O)c2[nH]c(CCCCc3nc4c([nH]3)c(=O)n(C)c(=S)n4C)nc2n(C)c1=S 2.3%

target: 3',5'-cyclic-AMP phosphodiesterase 4B (Homo sapiens) (UniProt Q07343); assay: qHTS Assay for Inhibitors of PDE-IV (AID 607; active = well fitted activation curve with a large enough effect in the main read-out, with a control signal flat, not every such curve was filed as active; note: % of control where 0% means no effect); conditions: HEK293 ACTOne CNG channel cells, membrane potential fluorescence; series mostly up to 22.9 µM; activation (PDE inhibition): at the top concentration
Sequence (Q07343 whole entry, looked up): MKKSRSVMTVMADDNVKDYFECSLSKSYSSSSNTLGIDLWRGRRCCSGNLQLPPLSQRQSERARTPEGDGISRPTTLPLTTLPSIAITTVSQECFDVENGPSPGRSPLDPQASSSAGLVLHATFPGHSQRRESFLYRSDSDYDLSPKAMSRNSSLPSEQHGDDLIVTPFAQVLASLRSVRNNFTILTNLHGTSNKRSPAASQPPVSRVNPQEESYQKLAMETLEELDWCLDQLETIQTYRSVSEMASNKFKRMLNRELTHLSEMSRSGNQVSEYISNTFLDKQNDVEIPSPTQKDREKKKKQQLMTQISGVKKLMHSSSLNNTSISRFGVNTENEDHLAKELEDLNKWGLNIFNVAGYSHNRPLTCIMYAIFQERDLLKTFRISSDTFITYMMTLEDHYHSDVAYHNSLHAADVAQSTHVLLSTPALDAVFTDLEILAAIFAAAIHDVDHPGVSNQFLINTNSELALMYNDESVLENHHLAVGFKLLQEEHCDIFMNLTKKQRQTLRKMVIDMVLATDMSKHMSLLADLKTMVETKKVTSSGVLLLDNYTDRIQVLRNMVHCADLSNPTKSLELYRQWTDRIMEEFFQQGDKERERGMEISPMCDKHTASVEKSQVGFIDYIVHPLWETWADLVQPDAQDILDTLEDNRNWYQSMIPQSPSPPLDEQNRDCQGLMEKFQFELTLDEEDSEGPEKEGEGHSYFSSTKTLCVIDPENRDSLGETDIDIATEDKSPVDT
How it was run: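 Live HEK293 cells with a modified cyclic nucleotide-gated (CNG) channel report intracellular cAMP via membrane-potential dye fluorescence (ex 535/em 590 nm). Endogenous PDE-IV was targeted. Compounds were tested at up to 22.9 uM final; RO 20-1724 100 uM served as control.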

Activation (PDE inhibition), inactive:
N#C[C@H](c1ccccc1)N1CCCN([C@@H](C#N)c2ccccc2)C1c1ccccc1O (stereo not given in full) 17.8%, O=C1CNCCCN2CCN(CCCNCC(=O)Nc3ccc(cc3)S(=O)(=O)c3ccc(cc3)NC(=O)CNCCCN3CCN(CCCNCC(=O)Nc4ccc(cc4)S(=O)(=O)c4ccc(cc4)N1)CC3)CC2 5.52%, Cn1c(=S)c2[nH]c(SCc3cccnc3)nc2n(C)c1=O 7.9%, Nc1ncnc2nc[nH]c12.Nc1ncnc2nc[nH]c12.[Cl][Pt]([Cl])([Cl])[Cl] -2.98%, CSC1(SC2=NCCN2)SC2(NCCN2)S1 -0.543%, N=C(N)S[C@H]1c2ccccc2-c2cc([N+](=O)[O-])ccc21 18.9%, c1nc(NCCc2cnc[nH]2)c2[nH]cnc2n1 -5.48%, COc1ccc2c(c1)Cc1cc(N=[N+]([O-])c3ccc4c(c3)Cc3cc(OC)ccc3-4)ccc1-2 1.73%, C(=N/Nc1nnc2c(n1)[nH]c1ccccc12)/c1cccnc1 -11.2%, O=C(CC(=O)c1ccncc1)c1ccccc1 1.63%, O=S(=O)(O)c1cc(O)c2c(N=Cc3ccccc3O)cc(S(=O)(=O)O)cc2c1 -4.83%, CC(C)(C)C(=O)[C@H]([C@@H](c1ccccc1)N1CCOCC1)N1CCOCC1 8.45%, BrC(c1cccc2ccccc12)c1cccc2ccccc12 13.4%, C/C(=N/Nc1ccc2ccccc2n1)c1ccccc1O 0.791%, O[C@@H](C1=C/C(=C\c2ccncc2)c2ccccc21)c1ccncc1 -9.91%, Nc1cccc(OCc2nc(N)nc(N)c2-c2ccc(Cl)cc2)c1 -3.37%, CN(C)c1ccc(/C=N\NC(=O)c2cnc3ccccc3c2)cc1 2.04%, Cc1ccc(S(=O)(=O)Nc2cc(=O)[nH]c3c2CCC3)cc1 5.46%, Cc1ccc2c(c1)N[C@H](c1ccc(C(=O)O)cc1)c1cccn1-2 7.35%, COc1cc(Cl)c(CC(=O)c2c[nH]c3ccccc23)cc1OC -20.2%, Cn1c(=O)c2[nH]c(SCc3ccccn3)nc2n(C)c1=S 3.15%, Nc1nc(SCc2ccccc2[N+](=O)[O-])c2[nH]cnc2n1 -1.8%, COCCn1c(=O)c(-c2ccccc2)nc2cnc(Oc3ccccc3)nc21 -10.9%, Cn1ncc2c(NCCc3ccccc3)nc(Cl)nc21 3.61%, COc1ccc(Oc2ncc3nc(C)c(=O)n(-c4ccc(OC)cc4)c3n2)cc1 16.2%, CN[C@@H](c1ccncc1)[C@@H](NC)c1ccncc1 -1.17%, CCCCSCc1nc2nc(Cl)c(Cl)nc2[nH]1 2.66%, CC(C)N1CCN(c2ccncc2S(=O)(=O)N2CCCCC2)CC1 -2.4%, Nc1nc(SCCc2ccccc2)c2[nH]cnc2n1 6.82%, CN(C)C[C@H]1CCC[C@@H](CN(C)C)C1=O -0.871%, O=C1C2=C(Nc3cc([N+](=O)[O-])ccc3N2)O[C@@H]1c1c[nH]c2ccc(COc3ccccc3)cc12 15.2%, O=S(=O)(c1cnccc1N1CCN(CCO)CC1)N1CCCC1 -4.05%, C[C@](O)(c1ccccc1)c1nccc2ccccc12 2.22%, O=c1oc2cc(N=Cc3ccc4c(c3)OCO4)ccc2c2ccccc12 2.14%, C=C[C@]1(C)C[C@H](OC(=O)CO)[C@]2(C)C3C(=O)CC[C@]3(CC[C@H]2C)[C@H](C)[C@H]1O (stereo not given in full) -3.62%, O=C(O)c1ccc(SSc2ccc(C(=O)O)cn2)nc1 -1.48%, O=C(CSc1nc2ccc([N+](=O)[O-])cc2s1)c1ccc2ccccc2c1 19.2%, COc1ccc2c(Cl)cc(NC(=S)Nc3ccccc3)nc2c1 -7.52%, Nc1[nH]c(=S)[nH]c(=O)c1N=Nc1c(Br)cc(S(N)(=O)=O)cc1Br 4.83%, Cn1c(=O)c2[nH]c(CCCCc3nc4c([nH]3)c(=O)n(C)c(=S)n4C)nc2n(C)c1=S 3.35%
